# Source: the supplement of paper PMC6555819
# Assays:
# Assay in all cases: PBM binding z-score (relative to random genomic background probes); higher = stronger binding; sequences stand for … in GC…GCGATTGACAGCGTAGAATGAAGG
# [1] = tested on: PPARg:RXRa DBDmut IVT, anti-RXR (DBD mutation: RXRa K156A/R161A, NR concentration 270 nM, RXRa partner concentration 90 nM)
# In short: (§1)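 Ligand-free nuclear receptor dimers were bound for 1 h to custom Agilent 4×180K protein-binding microarrays. Detection used antibodies against each partner (one per run). Binding z-scores rest on regression-normalized fluorescence, with random background probes as the reference.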
# [2] = tested on: PPARg:RXRa IVT, anti-PPARg (NR concentration 270 nM, RXRa partner concentration 90 nM)
# In short: as §1
# [3] = tested on: PPARg DBDmut:RXRa IVT, anti-PPARg (DBD mutation: PPARg1 K132A/R137A, NR concentration 270 nM, RXRa partner concentration 90 nM)
# In short: as §1
# [4] = tested on: PPARg DBDmut IVT, anti-PPARg (DBD mutation: PPARg1 K132A/R137A, NR concentration 270 nM)
# In short: as §1
# [5] = tested on: PPARg homodimer (NR concentration 180 nM)
# In short: as §1
# [6] = tested on: PXR:RXRa (NR concentration 270 nM, RXRa partner concentration 90 nM)
# In short: as §1
# [7] = tested on: PXR homodimer (NR concentration 270 nM)
# In short: as §1
# [8] = tested on: RARa:RXR (NR concentration 270 nM, RXRa partner concentration 90 nM)
# In short: as §1
# [9] = tested on: RARa homodimer (NR concentration 270 nM)
# In short: as §1
# [10] = tested on: RARb:RXRa (NR concentration 270 nM, RXRa partner concentration 90 nM)
# In short: as §1
# [11] = tested on: RARb homodimer (NR concentration 270 nM)
# In short: as §1
# [12] = tested on: RARg:RXRa (NR concentration 270 nM, RXRa partner concentration 90 nM)
# In short: as §1
# [13] = tested on: RARg homodimer (NR concentration 270 nM)
# In short: as §1
# [14] = tested on: RXRa DBDmut IVT, anti-RXR (DBD mutation: RXRa K156A/R161A, NR concentration 90 nM)
# In short: as §1
# [15] = tested on: RXRa homodimer (NR concentration 180 nM)
# In short: as §1
# [16] = tested on: THRa:RXRa (NR concentration 90 nM, RXRa partner concentration 90 nM)
# In short: as §1
# [17] = tested on: THRa homodimer (NR concentration 90 nM)
# In short: as §1
# [18] = tested on: VDR homodimer (NR concentration 270 nM)
# In short: as §1
Sequence,PBM binding z-score [1],PBM binding z-score [2],PBM binding z-score [3],PBM binding z-score [4],PBM binding z-score [5],PBM binding z-score [6],PBM binding z-score [7],PBM binding z-score [8],PBM binding z-score [9],PBM binding z-score [10],PBM binding z-score [11],PBM binding z-score [12],PBM binding z-score [13],PBM binding z-score [14],PBM binding z-score [15],PBM binding z-score [16],PBM binding z-score [17],PBM binding z-score [18]
CAAACTAGGTGACCGGAAGGTCAAAGTCCGCATG,7.47,7.68,2.87,3.33,3.59,4.49,1.01,5.41,0.811,3.81,4.4,5.38,3.94,0.562,3.89,3.57,1.86,2.49
CGTCCAAGGTCAGCAAGTCAGTGAAAGCGACGTG,2.61,2.52,-0.905,-1.02,2.24,2.38,0.119,3.13,0.523,4.99,3.99,5.01,6,2.5,4.02,3.42,1.67,1.03
ACTAGCAGGCCAAGTTTGGTTCACTCAAACAAAG,0.651,0.311,0.0208,-0.415,-0.521,0.287,0.256,0.113,-0.755,0.54,0.338,0.163,0.218,0.0733,-0.193,0.405,-0.294,0.338
TCGAGTAGGTTAGTCGGGGCCTTCAGCCAACATA,1.83,1.08,-1.4,-0.48,-0.555,-0.49,-0.597,-0.0225,-1.38,0.0952,-0.149,-0.47,-0.571,0.14,-0.278,1.57,-0.433,-0.455
GCTAGTTGGTCAGTAAAAGGTTACACACCGGTCG,0.66,1.05,-0.658,-0.197,1.27,1.42,0.164,1.98,0.524,2,2.7,2.11,1.34,0.00211,1.59,1.42,0.424,0.234
AGAATGAGGTTAAGATGAGGGAAACAGAATACAT,2.68,2.39,1.61,0.526,0.984,1.35,0.581,2.22,0.74,1.95,1.16,2.21,1.62,1.17,2.38,2.61,0.911,0.657
ACTAGTTGGTCAGCTTAGGTCACACACAATTCGG,1.43,1.87,0.8,0.659,1.88,2.67,0.251,2.57,1.13,2.65,3.68,2.59,3.19,0.83,1.69,4.33,3.55,0.863
CCGACTGGGGCAGAAAGGTTAGCATACCATCCGG,1.54,1.41,-0.783,-1.16,-0.251,0.123,-0.44,0.634,0.154,1.43,1.74,0.906,0.862,-0.65,0.988,0.31,-0.682,-0.346
CGAACTAGATCATTGACAGGACAGTGAATAGTAA,1.8,0.856,0.569,0.266,0.538,0.285,-0.0589,0.3,0.92,0.0179,0.278,0.201,0.25,0.0168,0.337,0.239,0.557,0.205
AGAACGAGGGCACGATGAGTTGATAGCAGAGTAG,3.75,3.91,0.853,0.0308,0.364,1.17,0.453,1.01,-0.256,2.32,1.22,2.18,2.42,1.77,1.57,2.03,0.236,1.66
AGAATGAGGTTATTAAAATCAGGGAATTGCGGTC,3.19,2.38,0.973,0.541,0.649,1.13,0.34,1.44,0.843,1.25,0.836,0.827,0.788,1.46,1.43,1.89,0.676,0.874
CCTAGTTGGTCAAGGTCACACTCGCTATAGGTAC,2.46,3.35,0.792,0.878,3.44,3.95,2.21,4.18,2.57,3.85,4.05,4.19,4.5,2.44,3.96,3.92,4.03,3.42
TCTATTAGTTGACGGGCAACCGACGAGTCCGTTT,2.04,0.118,0.163,0.317,0.156,0.38,0.151,0.201,0.109,0.613,-0.1,0.0549,-0.0135,1.46,0.417,-0.223,-0.348,0.718
CCTACTGGGCCAAAAAGGTCATTGCTGCCGATAA,4.17,4.29,0.288,-0.116,3.92,4.87,3.45,5.19,0.902,3.98,4.46,4.63,4.02,0.7,4.99,2.99,0.486,2.98
AGAACGAGGGCTATGAGTTGATAGCACGGGTGGC,0.434,-0.14,-0.172,-1.35,-0.607,-0.351,0.0434,-0.584,0.201,-0.0296,-0.36,-0.0451,-0.0854,-0.264,0.416,-0.476,-0.913,-0.036
